The results in this text go back to PubChem BioAssay.

Assay [1] can be described thus: blockers of polyQ-driven CASP3 activation – cell-based (AID 1583). The note with it: polyglutamine-induced caspase-3 activation, cell assay; stronger effect = higher value;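 tested at 10 µM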.
The nature of assay [2]: blockers of biotin-polyQ monomer incorporation into aggregates – biochemical, solid-phase synthetic aggregates, QA3 (AID 1585; call rule not given here). The note with it: polyQ aggregate elongation; EC50: measured here: elongation inhibition potency; inhibition: at 100 µM, stronger effect = higher value.
A short description of assay [3]: yeast 75Q aggregation reduction – 75Q-TubU reporter (AID 1593). The note with it: Yeast 75Q polyglutamine aggregation reporter.
The nature of assay [4]: restoration of touch response, mutant HTT neurons – whole organism, C. elegans mechanosensory neurons, N-terminal huntingtin (AID 1599). The note with it: C. elegans polyQ-huntingtin mechanosensory neurons, stronger effect = higher value.
Assay [5] can be described thus: blockers of cytochrome c efflux from mitochondria – biochemical, purified mitochondria (AID 1603).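 Note: mouse liver mitochondria challenged with calcium chloride; signal normalized to the plate average as 100%.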 The note with it: stronger effect = lower value.
A short description of assay [6]: polyglutamine aggregate formation blockers (AID 1604). As to conditions: polyglutamine-induced protein aggregation inhibition assay; stronger effect = higher value; tested at 2.5 µM.
The nature of assay [7]: glutamate transport activators, MN-1 cells, MN-1 cell line (AID 1612).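 Note: tested at 1 µM final; 0% = mean of DMSO vehicle wells on each plate; positive means more glutamate uptake than control and negative means less.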 As to conditions: MN-1 motor neuron cells, stronger effect = higher value.
Assay [8] can be described thus: 75Q-TubH aggregate inhibition, S. cerevisiae, yeast (AID 1616). The note with it: S. cerevisiae 75Q-TubH polyglutamine aggregation suppression; stronger effect = higher value.
Assay [9] can be described thus: P. berghei load reduction in hepatocytes – cell-based, HepG2, luciferase luminescence, HepG2 viability, primary screen (AID 624349).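 Note: 100% = mean of DMSO negative control wells on the same plate.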 The note with it: P. berghei liver stage in HepG2, luciferase luminescence, concentration not given here; parasite load remaining: stronger effect = lower value; viability: measured here: HepG2 viability without parasites.
The nature of assay [10]: EMT-state selective cytotoxicity in co-culture – imaging, PC-3E GFP, TEM4-18 mCherry, primary screen (AID 1345086;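 active = compounds killing one labelled cell type while sparing the other, by normalised counts and ratio limits, not self-fluorescent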;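 for all read-outs here: cells exposed to compound for 72 h before imaging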;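 for red/green cell ratio (normalised): normalised mesenchymal count divided by normalised epithelial count so high means epithelial killing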). As to conditions: PC-3E GFP / TEM4-18 mCherry co-culture, imaging cell counts, at 1 µM; for red/green cell ratio (normalised): actives lie on both sides, counts scaled to control wells, 1 = unselective.
The nature of assay [11]: viability loss with induced miR-34 in A549 – imaging, A549 dox-inducible miR-34, nuclei and caspase counts, primary screen (AID 1347080;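 active = compounds whose cell count with miR-34 switched on is under 0.7 times the count with it off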). The note with it: A549 miR-34 inducible, Hoechst nuclei count, 48 h.
Assay [12] can be described thus: galactose survival enhancers in mitochondrial complex I cybrids – cell-based, galactose medium, ATP luminescence, primary screen (AID 1645843;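 active = z-score of at least 1.8 in each of two replicates, scored against plate mean and spread of sample wells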;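 note: positive z means more ATP and so rescue of galactose-driven cybrid death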). The note with it: complex I mutant cybrid cells, 72 h, stronger effect = higher value.
For assay [13], the target named is NAD(+) hydrolase SARM1 (Homo sapiens) (UniProt Q6SZW1). Description: blocking NAD cleavage by SARM1 SAM-TIR – cell lysate, NAD-Glo luminescence (AID 1508614;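 active = compound whose remaining NAD level is above about 45 nM, limit read from the data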;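 note: higher remaining NAD means stronger inhibition of SARM1 NADase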). The note with it: SAM-TIR HEK293T lysate NADase, at 1 µM, stronger effect = higher value.
Chain of NAD(+) hydrolase SARM1 (Homo sapiens) (Q6SZW1 whole entry, looked up, the tested form may be a part): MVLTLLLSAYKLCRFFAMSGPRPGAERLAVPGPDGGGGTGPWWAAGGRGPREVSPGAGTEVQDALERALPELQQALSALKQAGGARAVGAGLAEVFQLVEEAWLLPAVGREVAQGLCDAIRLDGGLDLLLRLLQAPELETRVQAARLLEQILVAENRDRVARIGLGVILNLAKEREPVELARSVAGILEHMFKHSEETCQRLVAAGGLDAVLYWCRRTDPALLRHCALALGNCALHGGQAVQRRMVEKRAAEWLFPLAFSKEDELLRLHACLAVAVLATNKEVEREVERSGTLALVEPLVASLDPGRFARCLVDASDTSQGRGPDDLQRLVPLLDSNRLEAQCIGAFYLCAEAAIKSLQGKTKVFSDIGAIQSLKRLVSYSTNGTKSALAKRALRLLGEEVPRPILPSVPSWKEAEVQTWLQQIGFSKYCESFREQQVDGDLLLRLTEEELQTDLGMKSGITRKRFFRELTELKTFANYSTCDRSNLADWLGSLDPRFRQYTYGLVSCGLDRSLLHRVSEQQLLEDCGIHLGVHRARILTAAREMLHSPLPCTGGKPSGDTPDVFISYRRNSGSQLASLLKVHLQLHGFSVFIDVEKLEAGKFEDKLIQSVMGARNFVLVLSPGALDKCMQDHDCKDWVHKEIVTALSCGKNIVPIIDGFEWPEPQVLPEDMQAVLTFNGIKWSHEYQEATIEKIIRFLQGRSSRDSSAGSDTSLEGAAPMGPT
The target in assay [14] is Mitogen-activated protein kinase 7 (Homo sapiens) (UniProt Q13164). Briefly: Gal4-ERK5 driven luciferase induction – cell-based, HTS, primary screen (AID 1508626;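 active = luciferase signal above three times the same-plate solvent-only control wells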;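 note: luciferase driven by Gal4-ERK5 fusion binding five Gal4 sites before minimal TATA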). As to conditions: HeLa Gal4-ERK5 transactivation, 18 h, at 5 µM, stronger effect = higher value.
Chain of Mitogen-activated protein kinase 7 (Homo sapiens) (Q13164 whole entry, looked up, the tested form may be a part): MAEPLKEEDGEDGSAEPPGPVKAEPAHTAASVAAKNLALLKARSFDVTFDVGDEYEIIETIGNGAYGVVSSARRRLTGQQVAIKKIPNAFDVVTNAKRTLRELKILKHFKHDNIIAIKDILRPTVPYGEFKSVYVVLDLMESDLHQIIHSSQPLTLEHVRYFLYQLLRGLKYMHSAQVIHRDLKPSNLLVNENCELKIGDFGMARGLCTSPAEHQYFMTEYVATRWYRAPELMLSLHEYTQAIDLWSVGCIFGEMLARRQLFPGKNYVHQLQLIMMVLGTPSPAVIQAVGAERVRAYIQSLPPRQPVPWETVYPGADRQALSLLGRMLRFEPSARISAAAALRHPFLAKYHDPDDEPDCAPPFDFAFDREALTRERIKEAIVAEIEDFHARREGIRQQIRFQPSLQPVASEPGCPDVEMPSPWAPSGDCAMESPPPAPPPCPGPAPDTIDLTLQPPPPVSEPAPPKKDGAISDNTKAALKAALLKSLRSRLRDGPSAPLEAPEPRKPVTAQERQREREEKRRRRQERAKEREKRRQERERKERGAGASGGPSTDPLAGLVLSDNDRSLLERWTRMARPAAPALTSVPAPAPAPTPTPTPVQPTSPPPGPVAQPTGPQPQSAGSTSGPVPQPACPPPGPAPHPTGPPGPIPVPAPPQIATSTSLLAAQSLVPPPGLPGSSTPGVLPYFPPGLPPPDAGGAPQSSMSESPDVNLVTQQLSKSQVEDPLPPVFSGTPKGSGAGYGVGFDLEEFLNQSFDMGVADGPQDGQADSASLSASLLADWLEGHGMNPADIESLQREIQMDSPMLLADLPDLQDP
Assay [15] can be described thus: GFP-Q80 aggregate reduction, neuronal-like cells, cell-based, NGF-treated PC12, GFPQ80 (AID 1614).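 Note: lower means fewer inclusions and 0 means no inclusions at all.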 The note with it: PC12 NGF-treated GFP-polyQ80 inclusion reduction.
Where [16] appears, read: measured here: epithelial PC-3E GFP cell survival.
Setting [17] is: measured here: mesenchymal TEM4-18 mCherry cell survival.
[18] abbreviates: stronger effect = lower value, cell number ratio, induced over uninduced.
The mark [19] stands for this setting: measured here: relative caspase fold change +Dox/-Dox.
[20] abbreviates: measured here: total cells with miR-34 induction, stronger effect = lower value.
Where [21] appears, read: measured here: total cells without miR-34 induction.

Where “and” joins values, the source holds several entries; their conditions need not be identical. Identical values can stand only once. Results filed as inconclusive are left out. For some assays here: Entries with a potency or affinity are not part of this list. Calls of active or inactive are those of the source. Cut-off read from the data, not from the text of the source, unless noted: active = parasite load remaining mostly below about 12% (no sharp cut-off); inactive = mostly above about 10%.

What is called inhibition is the change of the read-out against control, counted positive when it falls. As usually defined, the EC50 is the midpoint of the concentration-response curve. Broadly, the viability is a read-out of living cells in per cent, often relative to untreated cells. For the molecule `C#C[C@]1(O)CCC2C3CCc4cc(O)ccc4C3CC[C@@]21C` (stereo partly drawn), the results for the inhibition in [1] and in assay [2] were 15.5% and 58.5% (active), respectively. In [2], this molecule gave an EC50 of 129 µM. The same molecule registered a score in [3] of 0.67. The same molecule returned a rescue above control in assay [4] of -11.3. The cytochrome c release ratio in [5] came to 1.15. For the same molecule, in assay [6], the inhibition of aggregation was found to be 38.1%. The glutamate uptake change in [7] is -12.7%. The aggregation suppression score in assay [8] worked out at 0.484. Also, the parasite load remaining in [9] is 88.3% (inactive) and 66.4% (inactive). The viability in assay [9] was 76.2% and 99.2%. Moreover, in assay [10], the red/green cell ratio (normalised) was 0.98 (inactive). Moreover, the normalised cell number in assay [10] (setting [16]) came to 1.1; in assay [10] (setting [17]) it was 1.07. Also, the fold change in assay [11] (setting [18]) is 1.12 (inactive) and 1.01 (inactive); in [11] (setting [19]), 1.15 and 1.03. Also, the cell count in [11] (setting [20]) was 5370 and 6100; in [11] (setting [21]), 4780 and 6050. For the same molecule, the z-score in assay [12] is -0.545 (inactive).

Turning to `C[N+](C)(C)C[C@H](O)CC(=O)[O-]`, in assay [9], the parasite load remaining is 53.1% (inactive). The molecule further returned a viability in assay [9] of 99.7%. Further, in [10], the red/green cell ratio (normalised) was 1.04 (inactive). For the same molecule, the normalised cell number was 0.94 in assay [10] (setting [16]) and 0.98 in [10] (setting [17]). Also, the fold change was 0.867 (inactive) in [11] (setting [18]) and 4.08 in assay [11] (setting [19]). Also, the cell count in [11] (setting [20]) amounted to 11500; in assay [11] (setting [21]) it was 13200. In assay [13], the remaining NAD was 10 nM (inactive). Also, the luciferase signal in assay [14] was 32 AU (inactive).

In the case of `NCC[C@@H](O)C(=O)N[C@@H]1C[C@H](N)[C@@H](O[C@H]2O[C@H](CN)[C@@H](O)[C@H](O)[C@H]2O)[C@H](O)[C@H]1O[C@H]1O[C@H](CO)[C@@H](O)[C@H](N)C1O` (stereo partly drawn), in [1], the inhibition was -41.9%. This molecule also gave a score in assay [3] of 1.11. The rescue above control in assay [4] is -4.05. Also, in assay [5], the cytochrome c release ratio stood at 0.95. The molecule further returned an inhibition of aggregation in assay [6] of 36.6%. For the same molecule, in [7], the glutamate uptake change amounted to 9.38%. This molecule showed an inclusion score in assay [15] of 2. In addition, the aggregation suppression score in [8] worked out at 1.24. The parasite load remaining in [9] was 115% (inactive) and 70.5% (inactive). In addition, the viability in assay [9] is 74.2% and 95.8%. Also, the red/green cell ratio (normalised) in assay [10] was 1 (inactive). For the same molecule, the normalised cell number in [10] (setting [16]) and in [10] (setting [17]) was 1.2 each time. Also, the fold change in assay [11] (setting [18]) was 0.885 (inactive); in assay [11] (setting [19]), 0.583. Also, the cell count in assay [11] (setting [20]) turned out to be 10600; in assay [11] (setting [21]) it was 11900.

With `CN1C2CC[C@@H]1CC(OC(=O)[C@H](CO)c1ccccc1)C2` (stereo partly drawn), the inhibition in assay [1] amounted to 10%. Besides, the score in [3] came to 1.23. Also, the rescue above control in [4] came to 0.71. Moreover, the cytochrome c release ratio in assay [5] came to 1.28. In [6], this molecule displayed an inhibition of aggregation of 89.7%. In assay [7], the glutamate uptake change is -13.3%. Also, the inclusion score in [15] was found to be 2. Also, in assay [8], the aggregation suppression score came out at 1.46. For the same molecule, the parasite load remaining in [9] is 85.7% (inactive) and 75.8% (inactive). In assay [9], the viability is 72.7% and 94.9%. In addition, in assay [10], the red/green cell ratio (normalised) is 0.96 (inactive). Besides, the normalised cell number in assay [10] (setting [16]) was 1.11; in assay [10] (setting [17]) it was 1.07. The fold change is 0.837 (inactive) in assay [11] (setting [18]) and 0.536 in [11] (setting [19]). Further, the cell count in assay [11] (setting [20]) was found to be 10500; in assay [11] (setting [21]), 12600.

Regarding `CC(=O)OCC(=O)[C@@]1(O)CCC2C3CCC4=CC(=O)C=CC4(C)C3[C@@H](O)C[C@@]21C` (stereo partly drawn), in [1], the inhibition was 26%. Also, the score in assay [3] was determined as 0.73. Moreover, the rescue above control in [4] is -9.27. For the same molecule, in [5], the cytochrome c release ratio was found to be 0.8. The molecule also displayed an inhibition of aggregation in assay [6] of 51%. The glutamate uptake change in [7] was found to be 16.1%. In [15], this molecule showed an inclusion score of 2. In assay [8], this molecule displayed an aggregation suppression score of 0.991. Also, the parasite load remaining in [9] is 118% (inactive) and 56% (inactive). The viability in assay [9] is 73.8% and 82.3%. Further, the red/green cell ratio (normalised) in [10] is 1.41 (inactive). The normalised cell number in [10] (setting [16]) was 1; in assay [10] (setting [17]), 1.41. The fold change in [11] (setting [18]) is 0.859 (inactive); in assay [11] (setting [19]), 2.47. For the same molecule, the figures for the cell count in assay [11] (setting [20]) and in assay [11] (setting [21]) were 6780 and 7890, respectively.

As for `CC(=O)OCC(=O)[C@@]1(O)CCC2C3CCC4=CC(=O)CC[C@]4(C)C3C(=O)C[C@@]21C` (stereo partly drawn), the inhibition in assay [1] is -3.61%. The same molecule had a score in [3] of 1.04. In assay [4], this molecule returned a rescue above control of -2.34. Moreover, the cytochrome c release ratio in assay [5] came to 0.91. In assay [6], this molecule gave an inhibition of aggregation of 69.7%. In addition, the glutamate uptake change in assay [7] was -1.1%. Further, in [15], the inclusion score worked out at 2. The aggregation suppression score in assay [8] was 0.738. Moreover, the parasite load remaining in assay [9] is 120% (inactive) and 65.9% (inactive). In addition, the viability in assay [9] is 67.1% and 90.7%. Moreover, the red/green cell ratio (normalised) in assay [10] was 1.08 (inactive). In addition, the results for the normalised cell number in [10] (setting [16]) and in [10] (setting [17]) were 1.08 and 1.17, respectively. For the same molecule, the fold change in assay [11] (setting [18]) is 0.911 (inactive); in assay [11] (setting [19]) it was 0.583. Further, the cell count was determined as 11400 in assay [11] (setting [20]) and 12500 in assay [11] (setting [21]).
